Measurements taken from PubChem BioAssay AID1159580 (chemical genetic matrix, 2015).
Values joined by “and” are separate entries in the source; they are usually repeats but may differ in a detail not shown here. Equal values may be shown once. The whole screen tested about 5,500 compounds, of which about 2,000 (36%) were called active. Inconclusive results (about 18%) are left out. Rule as the data show it: active = normalized growth mostly below about 0.91 (no sharp cut-off); inconclusive = no clear call, values can overlap the other calls; inactive = mostly above about 0.92. The list shows a part of the results.

Assay: chemical genetic growth profiling, strain panel (AID 1159580);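 also: tested at 20 µM; growth read once vehicle control cultures reached saturation at 30 °C; 1 = growth at the plate median or of vehicle wells; lower values mean less growth of the strain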
Conditions: S. cerevisiae deletion strains, growth OD
[1] = locus YGR078C, strain PAC10, active compounds read low
[2] = locus YNL153C, strain GIM3, active compounds read low

Measured: normalized growth

Cn1c(=O)c2[nH]c(-c3ccc(S(=O)(=O)O)cc3)nc2n(C)c1=O
inactive: locus YAL040C, strain CLN3, active compounds read low 1.01 | locus YCL061C, strain MRC1 (second series), active compounds read low 1.01 | locus YER002W, strain NOP16, active compounds read low 1.01 | [1] 1.01 | [2] 1.03 | locus YNL175C, strain NOP13, active compounds read low 1.01 | locus YNL197C, strain WHI3, active compounds read low 0.993 | locus YNL224C, strain SQS1, active compounds read low 1 | locus YOR083W, strain WHI5 (second series), active compounds read low 0.98 | locus YPL055C, strain LGE1, active compounds read low 1 | locus YPL241C, strain CIN2, active compounds read low 1.02

COC(=O)CC1C(C)(C)C(OC(C)=O)[C@@H]2[C@@H](OC(C)=O)[C@]34O[C@@]2(O)[C@]1(C)C3CC[C@]1(C)C4=CC(=O)O[C@H]1c1ccoc1 (stereo not given in full)
inactive: locus YAL013W, strain DEP1, active compounds read low 1.02 | locus YAL021C, strain ccr4, active compounds read low 1.03 | locus YAL026C, strain drs2, active compounds read low 0.991 | locus YAL030W, strain snc1, active compounds read low 1.01 | locus YBL061C, strain skt5, active compounds read low 0.998 | locus YBR009C, strain hhf1, active compounds read low 1.03 | locus YBR021W, strain FUR4, active compounds read low 1.04 | locus YBR023C, strain chs3, active compounds read low 1.01 | locus YBR171W, strain sec66, active compounds read low 1 | locus YBR229C, strain ROT2, active compounds read low 0.96 | locus YBR231C, strain swc5, active compounds read low 1.01 | locus YBR279W, strain paf1, active compounds read low 1.01 | locus YCL011C, strain gbp2, active compounds read low 1.01 | locus YCL016C, strain dcc1, active compounds read low 1.02 | locus YCL029C, strain bik1, active compounds read low 1.02 | locus YCL061C, strain MRC1, active compounds read low 1.01 | locus YCL069W, strain vba3, active compounds read low 1.01 | locus YCR088W, strain abp1, active compounds read low 1.01 | locus YDL005C, strain med2, active compounds read low 0.991 | locus YDL035C, strain GPR1, active compounds read low 0.98 | locus YDL040C, strain nat1, active compounds read low 1.02 | locus YDL074C, strain BRE1, active compounds read low 1.03 | locus YDL101C, strain DUN1, active compounds read low 1.02 | locus YDL134C, strain PPH21, active compounds read low 1.05 | locus YDL185W, strain tfp1, active compounds read low 0.977 | locus YDL192W, strain arf1, active compounds read low 0.983 | locus YDR001C, strain nth1, active compounds read low 1.01 | locus YDR069C, strain doa4, active compounds read low 1.02 | locus YDR101C, strain arx1, active compounds read low 0.975 | locus YDR137W, strain rgp1, active compounds read low 0.93 | locus YDR150W, strain NUM1, active compounds read low 1.01 | locus YDR159W, strain sac3, active compounds read low 1 | locus YDR162C, strain NBP2, active compounds read low 1 | locus YDR195W, strain ref2 1.01 | locus YDR297W, strain sur2, active compounds read low 1.02 | locus YDR318W, strain mcm21, active compounds read low 0.997 | locus YDR334W, strain swr1, active compounds read low 1.01 | locus YDR335W, strain msn5, active compounds read low 1.01 | locus YDR388W, active compounds read low 1.02 | locus YDR392W, strain spt3, active compounds read low 1.07 | locus YDR502C, strain sam2, active compounds read low 1.03 | locus YEL003W, strain gim4, active compounds read low 1.01 | locus YEL037C, strain rad23, active compounds read low 1 | locus YEL061C, strain CIN8 (second series), active compounds read low 1 | locus YEL061C, strain CIN8, active compounds read low 1 | locus YER015W, strain faa2, active compounds read low 1.01 | locus YER016W, strain bim1, active compounds read low 1.01 | locus YER110C, active compounds read low 0.998 | locus YER111C, strain swi4, active compounds read low 0.988 | locus YER155C, strain BEM2 (second series), active compounds read low 1.05 | locus YER155C, strain BEM2, active compounds read low 1.01 | locus YER167W, strain BCK2, active compounds read low 0.991 | locus YFR010W, strain ubp6, active compounds read low 1 | locus YGL078C, strain dbp3, active compounds read low 1.01 | locus YGL086W, strain mad1, active compounds read low 1.02 | locus YGL167C, strain pmr1, active compounds read low 1.01 | locus YGL173C, strain kem1, active compounds read low 1 | locus YGL227W, strain vid30, active compounds read low 1 | locus YGL240W, strain doc1, active compounds read low 1.01 | locus YGL248W, strain PDE1, active compounds read low 1.03 | locus YGL253W, strain hxk2, active compounds read low 0.953 | [1] 1.05 | locus YGR135W, strain pre9, active compounds read low 1.08 | locus YGR252W, strain gcn5, active compounds read low 1.09 | locus YHR013C, strain ard1, active compounds read low 1.02 | locus YHR027C, strain rpn1, active compounds read low 1.01 | locus YHR030C, strain SLT2, active compounds read low 1.03 | locus YHR079C, strain IRE1 (second series), active compounds read low 0.989 | locus YHR079C, strain IRE1, active compounds read low 1.04 | locus YHR094C, strain hxt1, active compounds read low 1 | locus YHR129C, strain ARP1, active compounds read low 1.02 | locus YHR142W, strain chs7, active compounds read low 0.983 | locus YHR200W, strain rpn10, active compounds read low 1.03 | locus YIL066C, strain RNR3, active compounds read low 0.979 | locus YIL073C, strain SPO22, active compounds read low 0.988 | locus YIL125W, strain kgd1, active compounds read low 0.991 | locus YIR030C, strain dcg1, active compounds read low 0.996 | locus YJL092W, strain hpr5, active compounds read low 1.01 | locus YJL095W, strain BCK1 (second series), active compounds read low 0.999 | locus YJL095W, strain BCK1, active compounds read low 1.07 and 1.02 | locus YJL115W, strain asf1, active compounds read low 0.998 | locus YJL129C, strain trk1, active compounds read low 0.984 | locus YJL134W, strain LCB3, active compounds read low 0.996 | locus YJL154C, strain vps35, active compounds read low 1.02 | locus YJL164C, strain tpk1, active compounds read low 1 | locus YJL166W, strain qcr8, active compounds read low 1.01 | locus YJL168C, strain set2, active compounds read low 1.02 | locus YJL187C, strain SWE1 (second series), active compounds read low 1.04 | locus YJR066W, strain TOR1, active compounds read low 0.963 | locus YKL009W, strain mrt4, active compounds read low 0.921 | locus YKL068W, active compounds read low 0.99 | locus YKL085W, strain MDH1 (second series), active compounds read low 1.01 | locus YKL085W, strain MDH1, active compounds read low 1.01 | locus YKL160W, strain elf1, active compounds read low 1.01 | locus YKL190W, strain CNB1, active compounds read low 1 | locus YKR001C, strain vps1, active compounds read low 0.978 | locus YKR026C, strain gcn3, active compounds read low 1.01 | locus YKR091W, strain srl3, active compounds read low 1.01 | locus YLL001W, strain dnm1, active compounds read low 1 | locus YLL026W, active compounds read low 0.999 | locus YLL041C, strain sdh2, active compounds read low 0.998 | locus YLR027C, strain aat2, active compounds read low 1.01 | locus YLR039C, strain RIC1, active compounds read low 0.934 | locus YLR058C, strain SHM2, active compounds read low 0.988 | locus YLR102C, strain apc9, active compounds read low 1.01 | locus YLR113W, strain HOG1, active compounds read low 0.998 | locus YLR221C, strain rsa3, active compounds read low 1.03 | locus YLR258W, strain gsy2, active compounds read low 1 | locus YLR262C, strain YPT6 (second series), active compounds read low 0.963 | locus YLR262C, strain YPT6, active compounds read low 0.899 | locus YLR268W, strain sec22, active compounds read low 0.983 | locus YLR320W, strain mms22, active compounds read low 1.01 | locus YLR330W, strain CHS5, active compounds read low 1.01 | locus YLR342W, strain FKS1 (second series), active compounds read low 1.06 | locus YLR342W, strain FKS1, active compounds read low 1.01 | locus YLR357W, strain rsc2, active compounds read low 1.06 | locus YLR370C, strain arc18, active compounds read low 1.03 | locus YLR371W, strain rom2, active compounds read low 1.01 | locus YLR384C, strain iki3, active compounds read low 0.99 | locus YLR418C, strain cdc73, active compounds read low 1.07 | locus YML016C, strain PPZ1, active compounds read low 1.01 | locus YML032C, strain rad52, active compounds read low 0.991 | locus YML120C, strain ndi1, active compounds read low 1.03 | locus YML124C, strain tub3, active compounds read low 0.997 | locus YMR058W, strain fet3, active compounds read low 1.01 | locus YMR078C, strain ctf18, active compounds read low 0.998 | locus YMR125W, strain sto1, active compounds read low 1.02 | locus YMR129W, active compounds read low 0.996 | locus YMR205C, strain PFK2, active compounds read low 1.02 | locus YMR223W, strain ubp8, active compounds read low 1.03 | locus YMR231W, strain pep5, active compounds read low 0.994 | locus YMR307W, strain GAS1, active compounds read low 1.02 | locus YNL067W, strain RPL9B, active compounds read low 1.05 | locus YNL071W, strain lat1, active compounds read low 1.01 | locus YNL128W, strain TEP1, active compounds read low 0.97 | [2] 1.05 | locus YNL183C, strain NPR1, active compounds read low 0.978 | locus YNL209W, strain ssb2, active compounds read low 1.02 | locus YNL233W, strain BNI4, active compounds read low 1.08 | locus YNL248C, strain rpa49, active compounds read low 0.999 | locus YNL250W, strain rad50, active compounds read low 1 | locus YNL271C, strain bni1, active compounds read low 1 | locus YNL298W, strain CLA4, active compounds read low 1.01 | locus YNL307C, strain MCK1, active compounds read low 1.01 | locus YNL322C, strain KRE1 (second series), active compounds read low 1.01 | locus YNR049C, strain mso1, active compounds read low 1.01 | locus YNR052C, strain pop2, active compounds read low 1.06 | locus YOL012C, strain htz1 1.16 | locus YOL147C, strain pex11, active compounds read low 1 | locus YOR001W, strain rrp6, active compounds read low 1.02 | locus YOR061W, strain CKA2, active compounds read low 0.946 | locus YOR069W, strain VPS5, active compounds read low 1.01 | locus YOR070C, strain gyp1, active compounds read low 1.01 | locus YOR080W, strain dia2, active compounds read low 1 | locus YOR083W, strain WHI5, active compounds read low 1.01 | locus YOR106W, strain vam3, active compounds read low 1.02 | locus YOR136W, strain idh2, active compounds read low 1.02 | locus YOR144C, strain elg1, active compounds read low 1 | locus YOR184W, strain ser1, active compounds read low 0.957 | locus YOR231W, strain MKK1, active compounds read low 0.995 | locus YOR265W, strain rbl2, active compounds read low 1 | locus YOR270C, strain vph1, active compounds read low 0.806 | locus YOR290C, strain snf2, active compounds read low 1.01 | locus YOR316C, strain cot1, active compounds read low 1.01 | locus YPL051W, strain arl3, active compounds read low 1.02 | locus YPL078C, strain atp4, active compounds read low 1 | locus YPL106C, strain sse1, active compounds read low 1.06 | locus YPL240C, strain hsp82, active compounds read low 1.01 | locus YPL256C, strain CLN2, active compounds read low 1.04 | locus YPR119W, strain clb2, active compounds read low 1 | locus YPR141C, strain kar3, active compounds read low 0.979 | locus YPR163C, strain tif3, active compounds read low 1.01 | locus YPR167C, strain met16, active compounds read low 1.01 | strain wtn01, active compounds read low 0.982
